The whole screen tested about 91,000 compounds, of which about 40 (0.04%) were called active. Rule as the data show it: active = activation above about 37%; inactive = the rest. A selection follows.
molecular target: Bifunctional epoxide hydrolase 2 (Homo sapiens) (UniProt P34913); assay: soluble epoxide hydrolase activators, primary screen, biochemical, human sEH (AID 717); conditions: purified human sEH enzymatic activity, activator screen; at 2 µM; stronger effect = higher value
Sequence (P34913 whole entry, looked up): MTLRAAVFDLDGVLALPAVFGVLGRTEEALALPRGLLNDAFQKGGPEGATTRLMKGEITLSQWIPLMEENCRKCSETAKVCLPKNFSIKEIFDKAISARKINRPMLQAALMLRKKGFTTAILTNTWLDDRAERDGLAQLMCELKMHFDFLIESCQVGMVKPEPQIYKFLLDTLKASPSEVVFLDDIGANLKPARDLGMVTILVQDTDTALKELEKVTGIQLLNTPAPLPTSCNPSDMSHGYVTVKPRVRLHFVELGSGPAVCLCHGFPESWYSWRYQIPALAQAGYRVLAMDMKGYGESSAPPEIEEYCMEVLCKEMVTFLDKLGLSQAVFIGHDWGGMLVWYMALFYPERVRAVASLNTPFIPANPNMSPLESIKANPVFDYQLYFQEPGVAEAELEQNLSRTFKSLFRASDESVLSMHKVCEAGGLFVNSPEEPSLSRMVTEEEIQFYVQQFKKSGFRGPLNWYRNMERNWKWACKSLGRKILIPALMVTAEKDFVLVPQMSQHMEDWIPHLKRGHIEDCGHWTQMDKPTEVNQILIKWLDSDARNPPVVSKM

activation, inactive:
COc1ccc(C)cc1NC(=O)CCC(=O)Nc1nnc(C(F)(F)F)s1 -15.1%, Cc1nnsc1S(=O)(=O)Cc1ccccc1Cl -3.8%, CCCCNC(=O)c1onc(CSc2cccc(OC)c2)c1C(=O)O 11.8%, CS(=O)(=O)N1CCN(c2ccc(C(=O)NC3C4CC5CC(C4)CC3C5)cc2[N+](=O)[O-])CC1 (stereo unspecified) 8.8%, C(=N/N1CCN(c2ccccc2)CC1)/c1cccs1 4.8%, COCCCNC(NC(=O)c1ccc(C)cc1)C(Cl)(Cl)Cl (stereo unspecified) 18.3%, CCOC(=O)C1=C(CN2CCc3ccccc32)NC(=O)NC1c1cc(C)ccc1C (stereo unspecified) 7.8%, Nc1ccc(-c2sc(N)nc2-c2ccccc2)cc1 10.7%, COCC(C)NC(=O)c1ccc(-n2nc(C(F)(F)F)cc2-c2cccs2)cc1 (stereo unspecified) 3.4%, CC(=O)c1cn(CCCCCCCCCCn2cc(C(C)=O)c(=O)[nH]c2=O)c(=O)[nH]c1=O 3.2%, Cc1csc(=NC(=O)c2ccccc2)n1CCO 7.3%, CCc1ccc(C(=O)CSc2nnc(C)c(=O)[nH]2)cc1 -0.4%, CCCn1nnnc1NC(=O)COc1ccc(Cl)cc1C 36.8%, COc1ccccc1CNC(=O)c1ccc(SC)cc1OC 1%, Cc1nn(C)cc1/C=C1\CCC/C(=C\c2cn(C)nc2C)C1=O 11.7%, CCN(CC)c1nc(-c2ccccc2)cc(C(F)(F)F)c1C#N 30.7%, Nc1c(-c2cccc(Cl)c2)cnn1-c1cccc([N+](=O)[O-])c1 0.1%, O=c1c2ccccc2c(-c2ccc(Br)cc2)nn1Cc1ccccc1 -4.3%, O=C(COC(=O)c1ccccc1NC(=O)c1ccco1)Nc1ccc2c(c1)OC(F)(F)O2 -28.9%, CCCCNCc1ccc(SC)cc1 -8.5%, NC(=O)N1CCCC1C(=O)Nc1ccc(Cl)c(Cl)c1 (stereo unspecified) -4.5%, CCCCNC(=O)CSc1nc2ccc(NC(=O)CSc3nnc(COc4ccccc4C)n3C)cc2s1 -88.3%, Cc1cc(C(=O)OCC(=O)Nc2ccc(F)c(F)c2)c(C)o1 -9.4%, COc1ccc(CCNC(=S)NC(=O)/C=C/c2ccc(C)cc2)cc1OC 3.7%, CC1=NN(Cc2ccccc2)C(=O)/C1=C/c1ccc(N(C)C)cc1 4.2%, CCn1cc(C(=O)N/N=C(/C)c2ccc(F)cc2)c(=O)c2cc(F)c(N3CCCC3)cc21 11.6%, COc1ccc(NS(=O)(=O)c2ccc(NC(=S)NC(=O)CC(C)C)cc2)cc1 1.9%, O=C(NCCCN1CCOCC1)c1cc2c(s1)CCC2 -5.4%, O=C(CN1C(=O)NC(Cc2ccccc2)(Cc2ccccc2)C1=O)NCC1CCCCC1 11.9%, O=C(OCN1C(=O)c2ccccc2C1=O)/C(=C\c1ccco1)NC(=O)c1ccccc1 -78.7%, COC(=O)CNC(=O)c1ccccc1[N+](=O)[O-] 18.9%, CCOc1ccc(C(CCc2ccccc2)NC(=O)c2ccc(OC)c(OC)c2)cc1OCC (stereo unspecified) 23.3%, CC(CNc1ccc([N+](=O)[O-])cc1)NC(=O)c1ccccc1Br (stereo unspecified) 5%, C=CCn1c(-c2ccc(Cl)cc2)ccc(C#N)c1=O 2.9%, COc1ccc2c(c1)SC(C)CC2=O (stereo unspecified) 13.9%, CC1(C)CC(=O)C(C=NCCN2CCN(C(=S)Nc3cccc(Cl)c3)CC2)=C(O)C1 -11.3%, Cc1ccc(-c2csc(N(Cc3ccco3)C(=O)c3cccs3)n2)cc1 11.6%, CCOC(=O)NNC(=O)c1ccc(Cl)cc1 0.5%, CC(Oc1ccc(Cl)cc1Cl)C(=O)/C=C/N(C)C (stereo unspecified) -10%, COc1ccc(/C=N/Nc2nc3ccccc3c(=O)[nH]2)cc1 10%, O=[N+]([O-])c1ccc(NCCCN2CCOCC2)c(Cl)c1 -17.1%, Clc1ccc(-n2nnnc2CN2CCCCC2)cc1Cl -4%, C=CCOC(=O)C1=C(C)NC(C)=C(C(=O)OCC=C)C1c1cccs1 8.4%, COc1ccc(-c2cc(C(=O)n3cnc4ccccc43)c3ccccc3n2)cc1 11.7%, COc1cc(C(=O)N2CCN(C/C=C/c3ccccc3)CC2)cc(OC)c1C 11.7%, CCCCNC(=S)NNC(=O)c1cc(C)on1 -1.6%, CN(CC#CCC(c1ccccc1)c1ccccc1)C(C)(C)C -4.2%, CC(C)(C)c1cc2cccnc2n1Cc1ccccc1 -9.8%, COc1cc(C2C(C(=O)OCCC#N)=C(C)NC3=C2S(=O)(=O)c2ccccc23)cc(OC)c1OC (stereo unspecified) -9%, c1ccc(CSc2ncnc3c2sc2nc(N4CCOCC4)c4c(c23)CCCC4)cc1 -8.4%, c1cnc(Nc2nc(-c3ccc4ccccc4c3)cs2)nc1 9.6%, c1ccc2c(CSCc3nc4ccccc4[nH]3)cccc2c1 -10.8%, CCOC(=O)c1c(NC(=O)c2ccc(N3CCOCC3)c([N+](=O)[O-])c2)sc(C)c1C -11.3%, O=C(CN1CCN(S(=O)(=O)c2ccc(Cl)s2)CC1)NCc1ccc(Cl)cc1 0.3%, COc1ccc(C(=S)Nc2ccccc2)cc1 -3.8%, Cc1nn(-c2ccccc2)c(Cl)c1C(=O)Nc1ccccc1 2%, O=C(CNC(=O)c1cc2c(s1)CCC2)Nc1ccccc1Br -12.2%, CCNC(=S)N1CCN(C(=O)c2ccco2)CC1 1%, COc1cc(/C=N/O)cc(Br)c1OS(=O)(=O)c1ccc(C)cc1 12.9%, CCOC(=O)COc1cc(OCC(=O)OCC)c2c(=O)cc(-c3ccccc3)oc2c1 15.3%, Cc1ccc(C(=O)NNC(=O)OC(C)(C)C)c(Cl)c1 2%, Cc1ccc(NC(=S)N/N=C2/CCCc3c(C)cc(C)cc32)cc1 9.9%, O=C(CCC(=O)OCc1cccc(C(=O)Oc2ccccc2)c1)Nc1cccc2ccccc12 -9.6%, O=C(CSCc1c(Cl)cccc1Cl)NN1C(=O)c2ccccc2C1=O -21.2%, Cc1ccc(N2C(=O)C(Cc3ccccc3)NC2=S)cc1 (stereo unspecified) -3.9%, COc1ccc(NC(=O)CSc2nc(N)c(-c3ccccc3)c(=O)[nH]2)cc1 -3.7%, Cc1nn(C)c(Oc2ccccc2)c1[N+](=O)[O-] -3%, O=C(CSc1ccc(/C=N/NC(=O)c2cccc(F)c2)o1)Nc1ccccc1 -79%, CCOc1c2ccc(C(=O)NCc3ccc(OC(F)(F)F)cc3)cc2nn1C -0.5%, CC1=NN(C(=O)c2ccccc2Br)C(O)(c2cccnc2)C1 (stereo unspecified) -13.7%, Cc1nn(-c2ccccn2)c2c1C(c1ccncc1)C1=C(CC(C)(C)CC1=O)N2 (stereo unspecified) 3.8%, Cc1ccc(Oc2ccc3c(c2)C(=O)N(c2cccc4cccnc24)C3=O)cc1 -10.3%, Cc1cc(C)c2c(-n3cccc3)c(C(=O)NNS(=O)(=O)c3ccc(F)cc3)sc2n1 11.1%, Cc1nn(C)cc1C(=O)NNC(=S)Nc1ccc(Cl)cc1 -12.9%, O=C(NC1=NCCS1)[C@H](Cc1ccccc1)N1C(=O)c2ccccc2C1=O -7.6%, CCCCNC(=O)CCn1c(=S)[nH]c2cc3c(cc2c1=O)OCO3 -13.6%, O=C(c1cccc(F)c1)N1CCN(c2ccc([N+](=O)[O-])c(N3CCCCC3)c2)CC1 -8.2%, COc1ccc(N(CC(=O)N/N=C/c2cccc3c2OCCO3)S(=O)(=O)c2ccc(NC(C)=O)cc2)cc1 5.2%, COc1ccccc1-c1n[nH]c2c1[C@H](C)CC[C@H]2C(C)C 15.1%, COc1cccc2c1OCC(C(=O)NCc1ccc(Cl)cc1Cl)=C2 -78.6%, COc1ccc([N+](=O)[O-])cc1NC(=O)CCc1ccccc1 -7.7%, CCn1c2ccccc2c2cc(NC(=O)C/C(C)=N/NC(=O)c3ccccc3N)ccc21 -2.8%, COc1ccccc1CSc1nc2ccccc2[nH]1 2.2%, O=C(CNC(=O)c1ccccc1)NCC(=O)OCc1ccc(Cl)cc1 5.3%, c1ccc(-n2nnnc2NC2CCCCCC2)cc1 12.5%, COc1ccc(C(=O)NC(=S)Nc2ccccc2N2CCN(S(C)(=O)=O)CC2)cc1OC -12%, Cc1nnc(NC(=O)CSc2nc(C3CCCCC3)nc3ccccc23)s1 1.6%, Cc1c(C(=O)OC(C)C)sc(NC(=O)c2cccnc2)c1C#N -4.7%, Cc1ccc(NC(=S)Nc2ncccc2C)c(C)c1 -5.2%, CCOC(=O)C1CN(S(=O)(=O)c2ccc(F)cc2)C1 6.7%, CCCC(=O)NC(Nc1ccccc1OC)C(Cl)(Cl)Cl (stereo unspecified) -3.9%, CC(C)C(=O)OCC(=O)Nc1ccc2c(c1)CCC2 -1.7%, Cc1ccc(S(=O)(=O)N(CC(=O)N/N=C/c2ccc(F)cc2)c2cccc3cccnc23)cc1 6.1%, N#Cc1c(C(F)(F)F)cc(-c2ccccc2)nc1SCC(=O)N1CCOCC1 0.7%, N#C/C(=C1/CCCN1)c1ccccn1 -2.3%, Cc1cc(C)cc(OCC(=O)NNC(=O)c2cc3ccccc3oc2=O)c1 2%

Reference: PubChem BioAssay AID717 (Columbia University Molecular Screening Center, 2007)
